Records with an inconclusive call do not appear. Calls of active or inactive are those of the source. The call rests on the fitted dose curve; in most records, active means well fitted inhibition curve with a large enough effect; inconclusive means small, poorly fitted or top-dose-only effect; inactive means no such curve, though single readings can be large or run the other way.
Target: N-terminal Xaa-Pro-Lys N-methyltransferase 1 (Homo sapiens) (UniProt Q9BV86)
Assay: qHTS Assay for Inhibitors of N-terminal methyltransferase 1 (NTMT1): MTaseGlo Assay Confirmatory Screen, Round 1
Conditions: Recombinant NTMT1, MTase-Glo SAH luminescence; series mostly up to 57.1 µM
Excerpt: Assay Submitter (PI): Rong Huang Ph.D, Purdue University, West Lafayette, IN 47907 The N-terminal methytransferase 1 is the first methyltransferase that methylates protein alpha-N-amines and plays an important role in regulating cell mitosis, chromatin interactions and DNA repair. It is observed to be over-expressed in various cancer patient tissues like malignant melanoma and colorectal cancer tissues. Knockdown of NTMT1 in cancer cells causes cell mitotic defects and enhances sensitivity to DNA damaging chemotherapeutics. […] These critical cellular processes in which NTMT1 is implicated, coupled with emerging links to cellular dysfunction, strengthen the inference that NTMT1 is a compelling novel anticancer target. Progress have been made in understanding the molecular properties of NTMT1 and the biological consequences of protein alpha-N-terminal methylation, but there are no specific small molecule probes available for NTMT1 to fully characterize its MTase activity. To address this unmet need, a panel of assay is created and established to enable quantitative high-throughput screening (qHTS) for novel, potent, and selective small molecule NTMT1 inhibitors. Two orthogonal qHTS that use different reagents (ThioGlo vs. MTaseGlo) are developed for primary robotic screening against the NCATS chemical library of more than 400,000 small molecules. Identified inhibitors are reacquired, validated, and further characterized. MTaseGlo Assay is a luminescence screen that measure the activity of methyltransferases based on the reaction product S-adenosyl homocysteine (SAH). The substrate SAM is converted to SAH upon enzyme activation. MTase-Glo reagent and detection solution convert SAH to ATP and measure the light from the luciferase reaction. […] Early Translation Branch (ETB) National Center for Advancing Translational Sciences (NCATS) National Institute of Health (NIH)
Materials: NTMT1 enzyme, substrate SPKRIA, control peptide RCC1-6 is provided by the Huang laboratory. MTaseGlo Assay: In brief, 3 µL of enzyme mixture (final concentrations of 125 nM and 100 µM for NTMT1 and SAM, respectively) into all wells of a 1,536-well solid-bottom white plate (Greiner Bio One, Monroe, NC). 23 nL of DMSO or Ac-RCC1-10 (final concentration range 234 nM to 143 microM) was transferred via Wako Pin-tool (Wako Automation, Richmond, VA) and incubated (RT) for ~15 minutes. Next, 1 µL of substrate (final concentration 1 µM) or buffer was dispensed, and the reaction proceeded for 30 minutes (RT, protected from light) followed by a 1 microL addition of [5X] MTase-Glo Reagent(R). Samples were incubated (RT, protected from light) for 30 minutes to allow for SAH to be converted to ADP, followed by a 5 microL addition of [1X] MTase-Glo Detection Solution(R) to allow for ADP to be converted to ATP, which was then detected with a luciferase reaction. Samples were centrifuged for 15 seconds at 1,000 RPM's, followed by a RT incubation for 30 minutes. Plates were then read using Luminescence optics on a ViewLux detector. Data were normalized to no-enzyme (0% activity) and no-inhibitor (DMSO; 100%) controls, and the resulting percent inhibition data were fitted to a 4-parameter Hill equation using Graphpad Prism.

N-terminal Xaa-Pro-Lys N-methyltransferase 1 (Homo sapiens), sequence (Q9BV86 whole entry, looked up): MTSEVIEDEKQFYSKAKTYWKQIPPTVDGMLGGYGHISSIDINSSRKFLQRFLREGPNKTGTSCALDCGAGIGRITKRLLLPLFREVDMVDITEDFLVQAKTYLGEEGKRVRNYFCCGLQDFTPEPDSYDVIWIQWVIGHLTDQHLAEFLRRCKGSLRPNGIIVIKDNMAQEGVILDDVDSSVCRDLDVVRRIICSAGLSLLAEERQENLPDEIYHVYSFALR

| SMILES | outcome |
| --- | --- |
| Nc1ncnc2c1ncn2[C@@H]1O[C@H](COP(=O)(O)OP(=O)(O)OP(=O)(O)O)[C@H]2OC3(O[C@H]21)C([N+](=O)[O-])=CC(=[N+]([O-])[O-])C=C3[N+](=O)[O-] (stereo partly drawn) | inactive |
| Nc1ncnc2c1ncn2[C@@H]1O[C@@H]2CO[P@](=O)(S)O[C@H]2[C@H]1O | inactive |
| Nc1ncnc2c1ncn2[C@@H]1O[C@@H]2COP(O)(=S)O[C@H]2[C@H]1O (stereo partly drawn) | inactive |
| Nc1ncnc2c1ncn2[C@@H]1O[C@H](COP(=O)(O)CP(=O)(O)O)[C@@H](O)[C@H]1O | inactive |
| Nc1ncnc2c1nc(Sc1ccc(Cl)cc1)n2[C@@H]1O[C@@H]2COP(O)(=S)O[C@H]2[C@H]1O (stereo partly drawn) | inactive |
| CCNC(=O)[C@H]1O[C@@H](n2cnc3c(N)ncnc32)[C@H](O)C1O (stereo partly drawn) | inactive |
| CCN(CC)c1ncnc2c1ncn2[C@@H]1O[C@H](COP(=O)(O)OP(=O)(O)C(Br)(Br)P(=O)(O)O)[C@@H](O)[C@H]1O | inactive |
| COc1cc2nc(N3CCCN(C)CC3)nc(N(C)C3CCN(C)CC3)c2cc1OC | inactive |

From PubChem BioAssay AID1347145 (National Center for Advancing Translational Sciences (NCATS), 2019)
